Records with an inconclusive call do not appear. Calls of active or inactive are those of the source. Unless noted, the call rests on the fitted dose curve.

Assay [1] can be described thus: Nuclear factor erythroid 2-related factor 2/antioxidant responsive element (Nrf2/ARE) small molecule agonists: luciferase reporter gene qHTS assay in human keratinocytes (AID 1919969). Further: nearly all actives have a fitted effect of over 35% in size. Further: potency means the concentration at half of the fitted maximal effect.
The target in assay [2] is Gonadotropin-releasing hormone receptor (Homo sapiens) (UniProt P30968). The assay is described as follows: Human gonadotropin-releasing hormone receptor (GnRHR) small molecule agonists, calcium flux assay in GnRHR-HEK293 cells (AID 1920063). Further: nearly all actives have a fitted effect of over 35% in size. Further: potency means the concentration at half of the fitted maximal effect. The gist of the method:
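HEK293 cells stably expressing human GnRHR were dye-loaded for 1 h at 37 C. Compound was added in agonist mode and fluorescence (Ex/Em 480/540) recorded kinetically for 3 min. Fifteen concentrations, triplicates.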

The nature of assay [3]: G protein-coupled receptor (GPCR) small molecule agonists, calcium flux assay: HEK293 wild type cell line counter screen (AID 1920065). Further: potency means the concentration at half of the fitted maximal effect. A digest of the protocol:
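Wild-type HEK293 cells plated 18 h, loaded with calcium dye 1 h at 37 C, then compounds added in agonist mode (ATP as positive control). Kinetic fluorescence Ex/Em 480/540 recorded 3 min at 1 sec intervals; 15 concentrations, triplicate.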

Assay [4] in a line: p53 small molecule agonists, cell-based qHTS assay with rat liver microsomes (AID 1963578). The gist of the method:
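Metabolic activation is supplied by rat liver microsomes with NADPH (each 0.5 mg/mL final). p53RE-bla cells incubate with compound 16 h at 37 C; reporter activity is measured by LiveBLAzer fluorescence.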

Assay [5] can be described thus: p53 small molecule agonists, cell-based qHTS assay with human liver microsomes: qHTS cell viability counter screen (AID 1963579). Further: nearly all actives have a fitted effect of over 45% in size. Further: potency means the concentration at half of the fitted maximal effect. The gist of the method:
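After the 460/530 nm beta-lactamase read, CellTiter-Glo was added to the same wells and luminescence measured after 30 min at room temperature, giving viability of p53RE-bla cells treated 16 h with compounds plus microsomes and NADPH.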

The nature of assay [6]: p53 small molecule agonists, cell-based qHTS assay: qHTS cell viability counter screen (AID 1963581). Further: nearly all actives have a fitted effect of over 45% in size. Further: potency means the concentration at half of the fitted maximal effect. A digest of the protocol: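 p53RE-bla HCT-116 cells, compounds added 5 h after plating and incubated 16 h at 37 C. Cytotoxicity measured in the same wells as intracellular ATP by CellTiter-Glo luminescence after 30 min at room temperature.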
A short description of assay [7]: p53 small molecule agonists, cell-based qHTS assay (AID 1963582; active means well fitted activation curve with a large enough effect in the signal ratio in the repeat runs, not every such curve was filed as active; the % refers to the signal ratio). The gist of the method: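 p53RE-bla reporter cells, compounds added in DMSO after 5 h plating, incubated 16 h at 37 C. Beta-lactamase read via 2 h room-temperature LiveBLAzer B/G FRET substrate, fluorescence intensity.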
Assay [8] concerns the target 5-hydroxytryptamine receptor 2A (Homo sapiens) (UniProt P28223). The assay is described as follows: 5-hydroxytryptamine receptor 2A (HTR2A) small molecule agonists, cell-based qHTS assay (AID 1963587). Further: nearly all actives have a fitted effect of over 30% in size. Further: potency means the concentration at half of the fitted maximal effect. A digest of the protocol:
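Kinetic calcium-flux fluorescence (2 min, 1 sec intervals) after compound addition in agonist mode. HTR2A-CHO cells were cultured 18 h, then dye-loaded 1 h at 37 C.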

The nature of assay [9]: cAMP Responsive Elements (CRE) small molecule agonists, cell-based qHTS assay (AID 1963590). A digest of the protocol:
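CRE-bla HEK 293T cells, 2,000/well in DMEM with 10% dialyzed FBS and 25 mM HEPES, pre-incubated 18 h at 37 C, then exposed to compound 3 h at 37 C. Beta-lactamase reporter read with LiveBLAzer B/G FRET substrate after 2 h at room temperature.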

Assay [10] addresses D(2) dopamine receptor (Homo sapiens) (UniProt P14416). In words: Dopamine D2 receptor (DRD2) small molecule antagonists, cell-based qHTS assay (AID 1963595; active means well fitted inhibition curve with a large enough effect in the signal ratio in the repeat runs, with a control signal flat; the % refers to the signal ratio; further: potency means the concentration at half of the fitted maximal effect). The gist of the method:
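HEK293 cells stably expressing DRD2, preincubated with 0.1 mM Ro20-1724 and compounds 10 min, were stimulated with 200 nM NKH477 plus 12 nM quinpirole for 30 min at room temperature; cAMP measured by HTRF (665/620 nm).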

The nature of assay [11]: p53 small molecule agonists, cell-based qHTS assay with human liver microsomes (AID 1963577).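 Further: p53 response element beta-lactamase reporter cells with liver microsomes plus NADPH.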 A digest of the protocol:
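Steps: plate p53RE-bla cells, incubate 5 h at 37 C; add compound in DMSO; add microsomes (0.5 mg/mL final) and NADPH (0.5 mg/mL final); incubate 16 h at 37 C; add LiveBLAzer, 2 h RT; read fluorescence.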

Assay [12] is described as follows: p53 small molecule agonists, cell-based qHTS assay with rat liver microsomes: qHTS cell viability counter screen (AID 1963580). Further: nearly all actives have a fitted effect of over 45% in size. Further: potency means the concentration at half of the fitted maximal effect. A digest of the protocol: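 Intracellular ATP, by CellTiter-Glo luminescence, defines viability. HCT-116 p53RE-bla cells, 4,000 per well, were compound-treated in the presence of rat liver microsomes and NADPH for 16 h at 37 C.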
The target in assay [13] is 5-hydroxytryptamine receptor 2A (Homo sapiens) (UniProt P28223). In words: 5-hydroxytryptamine receptor 2A (HTR2A) small molecule antagonists, cell-based qHTS assay (AID 1963586). Further: nearly all actives have a fitted effect of over 45% in size. The gist of the method: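 Antagonist-mode intracellular calcium assay: DOI (4 nM) added after 5 min compound pre-incubation at room temperature to dye-loaded HTR2A-CHO cells. Fluorescence followed for 3 min, sampled every second.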
Sequence of 5-hydroxytryptamine receptor 2A (Homo sapiens) (P28223 whole entry, looked up): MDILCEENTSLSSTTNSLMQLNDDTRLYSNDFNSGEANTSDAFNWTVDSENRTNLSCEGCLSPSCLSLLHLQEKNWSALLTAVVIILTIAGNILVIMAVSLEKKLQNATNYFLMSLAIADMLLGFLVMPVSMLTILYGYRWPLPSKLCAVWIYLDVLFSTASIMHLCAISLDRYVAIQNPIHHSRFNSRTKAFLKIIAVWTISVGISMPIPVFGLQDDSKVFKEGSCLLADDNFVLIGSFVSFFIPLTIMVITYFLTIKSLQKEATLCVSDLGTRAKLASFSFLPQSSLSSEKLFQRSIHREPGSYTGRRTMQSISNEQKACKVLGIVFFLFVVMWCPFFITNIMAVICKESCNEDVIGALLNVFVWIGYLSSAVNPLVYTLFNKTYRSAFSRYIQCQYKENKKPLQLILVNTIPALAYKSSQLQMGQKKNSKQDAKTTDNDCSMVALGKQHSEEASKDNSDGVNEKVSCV

The target in assay [14] is Muscarinic acetylcholine receptor M1 (Homo sapiens) (UniProt P11229). In words: Cholinergic receptor muscarinic 1 (CHRM1) small molecule antagonists, cell-based qHTS assay (AID 1963588). Further: nearly all actives have a fitted effect of over 40% in size. The gist of the method:
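CHRM1-CHO calcium-flux assay, antagonist mode. Cells were seeded 18 h, dye-loaded 1 h at 37 C and given compound for 5 min at RT, then acetylcholine was added at 50nM. FDSS fluorescence was read 3 min; 15 concentrations, three runs.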

Assay [15] shares this target. The assay is described as follows: Cholinergic receptor muscarinic 1 (CHRM1) small molecule agonists, cell-based qHTS assay (AID 1963589). Further: nearly all actives have a fitted effect of over 35% in size. Further: potency means the concentration at half of the fitted maximal effect. A digest of the protocol: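 CHO cells stably expressing human CHRM1 were loaded with calcium dye for 1 h at 37 C, then compound was added in agonist mode. Intracellular calcium fluorescence was followed kinetically at 1 s intervals. Fifteen concentrations were tested in three independent runs.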

Assay [16] in a line: cAMP Responsive Elements (CRE) small molecule antagonists, cell-based qHTS assay (AID 1963591; active means well fitted inhibition curve with a large enough effect in the signal ratio in the repeat runs, not every such curve was filed as active; the % refers to the signal ratio; further: potency means the concentration at half of the fitted maximal effect). The gist of the method: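 CRE-bla HEK293T cells plated 18 h, then given compound plus NKH477 at 0.25 uM final for 3 h at 37C. Beta-lactamase reporter read with LiveBLAzer B/G FRET substrate after 2 h at room temperature.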
For assay [17], the target named is Beta-2 adrenergic receptor (Homo sapiens) (UniProt P07550). In words: Adrenergic beta2 receptor (ADRB2) small molecule antagonists, cell-based qHTS assay (AID 1963592). Further: nearly all actives have a fitted effect of over 50% in size. Further: potency means the concentration at half of the fitted maximal effect. The gist of the method: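 Cells (CHO, stable ADRB2 overexpression) incubated 18-20hr at 37C; compounds added from DMSO; agonist mix (1nM isoproterenol, 100uM IBMX, 25uM Ro-20-1724) added; 0.5hr RT; d2-cAMP and anti-cAMP-cryptate added; 1hr RT; 665/615 nm read.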
Sequence of Beta-2 adrenergic receptor (Homo sapiens) (P07550 whole entry, looked up): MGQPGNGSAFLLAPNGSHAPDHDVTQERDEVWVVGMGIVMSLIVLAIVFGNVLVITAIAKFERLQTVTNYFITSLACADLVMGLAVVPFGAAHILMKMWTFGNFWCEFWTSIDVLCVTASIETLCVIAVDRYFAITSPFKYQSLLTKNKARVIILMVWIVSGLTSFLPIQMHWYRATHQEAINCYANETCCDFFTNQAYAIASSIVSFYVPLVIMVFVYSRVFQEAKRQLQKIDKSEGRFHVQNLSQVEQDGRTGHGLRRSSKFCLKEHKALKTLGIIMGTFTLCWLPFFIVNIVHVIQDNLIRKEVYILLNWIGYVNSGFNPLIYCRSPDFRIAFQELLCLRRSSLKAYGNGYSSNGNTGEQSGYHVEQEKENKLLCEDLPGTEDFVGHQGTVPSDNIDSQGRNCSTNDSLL

The target of assay [18] is KiSS-1 receptor (Homo sapiens) (UniProt Q969F8). In words: Human kisspeptin (KISS1R) small molecule agonists, calcium flux assay in KISS1R-HEK293 cells (AID 1920064; active means well fitted activation curve with a large enough effect in the repeat runs). The gist of the method:
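HEK293 cells stably expressing human KISS1R were loaded with calcium dye for 1 h at 37 C, then given compound; fluorescence (Ex/Em 480/540) was read kinetically for 3 min. Fifteen concentrations, triplicate.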

In assay [19] the target is Beta-2 adrenergic receptor (Homo sapiens) (UniProt P07550). In words: Adrenergic beta2 receptor (ADRB2) small molecule agonists, cell-based qHTS assay (AID 1963593).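 Further: CHO cells stably overexpressing human ADRB2.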 A digest of the protocol: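 CHO cells stably over-expressing ADRB2 were plated overnight at 37C, then dosed with compounds plus a stimulation mix containing 100uM IBMX and 25uM Ro-20-1724 for 0.5hr at room temperature. cAMP was measured by HTRF competition, 1hr.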

The target of assay [20] is D(2) dopamine receptor (Homo sapiens) (UniProt P14416). The assay is described as follows: Dopamine D2 receptor (DRD2) small molecule agonists, cell-based qHTS assay (AID 1963594). Further: nearly all actives have a fitted effect of over 35% in size. A digest of the protocol:
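cAMP accumulation in DRD2-HEK293 cells measured by HTRF after 1 h detection; compounds added 10 min before NKH477 (200nM […]) forskolin-analogue stimulation, 30 min at room temperature, with Ro20-1724 present at 0.1 mM final.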

Sequence of KiSS-1 receptor (Homo sapiens) (Q969F8 whole entry, looked up): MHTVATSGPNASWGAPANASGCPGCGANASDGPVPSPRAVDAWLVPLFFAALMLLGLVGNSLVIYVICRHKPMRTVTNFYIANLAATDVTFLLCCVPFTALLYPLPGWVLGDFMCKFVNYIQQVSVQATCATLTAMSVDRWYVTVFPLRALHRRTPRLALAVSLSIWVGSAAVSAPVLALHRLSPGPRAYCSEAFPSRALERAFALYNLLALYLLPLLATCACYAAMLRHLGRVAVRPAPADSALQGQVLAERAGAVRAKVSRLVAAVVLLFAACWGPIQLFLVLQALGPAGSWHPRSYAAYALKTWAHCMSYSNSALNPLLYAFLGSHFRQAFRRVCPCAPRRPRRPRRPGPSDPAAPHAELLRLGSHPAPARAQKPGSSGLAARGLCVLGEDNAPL
Sequence of Gonadotropin-releasing hormone receptor (Homo sapiens) (P30968 whole entry, looked up): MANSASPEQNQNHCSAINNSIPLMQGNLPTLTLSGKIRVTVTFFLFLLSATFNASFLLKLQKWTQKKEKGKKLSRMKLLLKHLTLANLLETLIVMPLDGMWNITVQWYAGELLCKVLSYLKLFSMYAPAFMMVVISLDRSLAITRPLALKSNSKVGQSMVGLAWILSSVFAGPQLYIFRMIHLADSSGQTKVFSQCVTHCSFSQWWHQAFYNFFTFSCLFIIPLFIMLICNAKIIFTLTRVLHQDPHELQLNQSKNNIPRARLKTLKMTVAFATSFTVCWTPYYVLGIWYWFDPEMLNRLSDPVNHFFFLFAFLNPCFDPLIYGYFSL
Sequence of D(2) dopamine receptor (Homo sapiens) (P14416 whole entry, looked up): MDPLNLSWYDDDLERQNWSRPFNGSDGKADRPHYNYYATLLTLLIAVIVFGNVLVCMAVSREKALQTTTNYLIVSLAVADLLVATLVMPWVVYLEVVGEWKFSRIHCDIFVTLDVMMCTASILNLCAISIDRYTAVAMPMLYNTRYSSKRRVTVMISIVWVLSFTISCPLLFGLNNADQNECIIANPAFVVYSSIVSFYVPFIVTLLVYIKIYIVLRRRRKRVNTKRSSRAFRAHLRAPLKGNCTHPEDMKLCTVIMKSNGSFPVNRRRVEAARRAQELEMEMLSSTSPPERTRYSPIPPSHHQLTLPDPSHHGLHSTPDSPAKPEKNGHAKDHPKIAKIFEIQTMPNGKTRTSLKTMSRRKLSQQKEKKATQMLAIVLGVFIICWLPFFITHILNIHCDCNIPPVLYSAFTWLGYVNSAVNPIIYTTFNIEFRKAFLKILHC
Sequence of Muscarinic acetylcholine receptor M1 (Homo sapiens) (P11229 whole entry, looked up): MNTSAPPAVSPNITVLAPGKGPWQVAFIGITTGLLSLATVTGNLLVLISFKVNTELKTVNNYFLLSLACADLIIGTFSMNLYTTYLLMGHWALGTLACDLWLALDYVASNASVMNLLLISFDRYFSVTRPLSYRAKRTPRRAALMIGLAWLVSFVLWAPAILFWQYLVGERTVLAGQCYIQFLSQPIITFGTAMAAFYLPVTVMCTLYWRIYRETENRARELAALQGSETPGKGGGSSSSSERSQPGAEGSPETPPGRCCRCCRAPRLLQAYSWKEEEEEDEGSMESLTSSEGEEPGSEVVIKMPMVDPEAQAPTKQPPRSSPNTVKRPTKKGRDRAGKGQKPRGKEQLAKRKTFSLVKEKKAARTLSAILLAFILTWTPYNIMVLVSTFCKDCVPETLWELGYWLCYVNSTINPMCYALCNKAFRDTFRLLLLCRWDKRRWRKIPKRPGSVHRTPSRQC

`CC(C)(C)C(O)C(Oc1ccc(Cl)cc1)n1cncn1` (configuration not stated): the Potency in assay [1] was 68.6 µM (active). The Potency entry in assay [2], in assay [3], in assay [4], in assay [5], in assay [6] and in assay [7] was “inactive” in each case. Further, the Potency result in assay [8], in [9] and in assay [10] was “inactive” throughout.

As for `Nc1nc(N)c(N)c(N)n1`, the Potency entry in assay [1], in assay [11], in [4], in [5], in [12] and in assay [6] was “inactive” each time. The Potency entry in assay [7], in [13], in [14], in assay [9], in assay [16] and in assay [17] was “inactive” in each case. Moreover, the Potency in [2] is 39.1 µM (active); in assay [3], 39.1 µM (active); in [8], 43.9 µM (active); in assay [15] it was 55.2 µM (active).

For `CCNS(=O)(=O)C(F)(F)C(F)(F)C(F)(F)C(F)(F)C(F)(F)C(F)(F)C(F)(F)C(F)(F)F`, the Potency in assay [1] is 58.5 µM (active). The Potency entry in [2], in assay [18], in assay [5], in assay [12], in [6] and in assay [13] was “inactive” each time. Also, the Potency entry in [8], in assay [14], in assay [15], in assay [9], in assay [16] and in assay [17] was “inactive” in each case. In addition, the Potency entry in assay [19], in [20] and in assay [10] was “inactive” throughout.

Turning to `CCCCCCCc1ccc(O)cc1`, the Potency in [1] is 24.3 µM (active); in [16], 68.6 µM (active). The Potency result in assay [18], in [3], in assay [12], in [6], in assay [13] and in assay [8] was “inactive” throughout. Besides, the Potency entry in [9], in [17], in assay [19] and in assay [20] was “inactive” throughout.

For the compound `c1ccc2c(c1)cc1ccc3cccc4ccc2c1c34`, the Potency entry in assay [1], in assay [2], in [3], in assay [12], in assay [6] and in assay [17] was “inactive” each time. Moreover, in assay [19], the Potency entry was “inactive”.

Take `O=C1OC(c2ccc(O)c(S(=O)(=O)O)c2)(c2ccc(O)c(S(=O)(=O)O)c2)c2c(Br)c(Br)c(Br)c(Br)c21`: the Potency in assay [1] is 8.41 µM (active). Besides, the Potency entry in assay [2], in assay [3], in assay [4], in assay [5], in [12] and in [6] was “inactive” each time. In addition, the Potency result in [7], in [13], in assay [8], in [14], in assay [15] and in assay [9] was “inactive” each time. Further, the Potency entry in assay [16], in assay [17], in assay [20] and in [10] was “inactive” throughout.

As to `CC1(C)CC/C(=C/c2ccc(Cl)cc2)C1(O)Cn1cncn1` (configuration not stated), the Potency in [1] is 43 µM (active). For the same compound, the Potency result in assay [2], in [3], in assay [11], in assay [4], in [12] and in assay [14] was “inactive” in each case. Further, the Potency result in assay [15] and in [10] was “inactive” throughout.

`Cc1cc(C2CC2)nc(Nc2ccccc2)n1`: the Potency was 68.6 µM (active) in assay [1] and 54.5 µM (active) in [17]. The Potency result in [2], in [3], in assay [11], in assay [4], in assay [5] and in assay [6] was “inactive” each time. In addition, the Potency entry in [13], in [8], in [15], in assay [20] and in assay [10] was “inactive” each time.

Regarding `[Cl][Hg][c]1ccccc1`, the Potency in assay [1] was 0.969 µM (active); in assay [5], 4.58 µM (active); in assay [12] it was 8.14 µM (active); in [6], 2.89 µM (active); in [8], 49 µM (active); in assay [10], 13.7 µM (active). Moreover, the Potency entry in assay [18], in assay [3], in assay [11], in assay [4], in assay [13] and in assay [14] was “inactive” each time.

For `NS(=O)(=O)C(F)(F)C(F)(F)C(F)(F)C(F)(F)C(F)(F)C(F)(F)C(F)(F)C(F)(F)F`, the values for the Potency in assay [1] and in [15] were 68.6 µM (active) and 0.0022 µM (active), respectively. For the same compound, the Potency result in assay [18], in assay [3], in [11], in assay [4], in assay [5] and in assay [12] was “inactive” each time. For the same compound, the Potency result in assay [6], in assay [8], in assay [14], in [16], in [17] and in [19] was “inactive” in each case. Further, in assay [10], the Potency result was “inactive”.
